ERAP1 HTS inh – inhibitors of human ERAP1 aminopeptidase | Q9NZ08 | recombinant ERAP1, Leu-AMC fluorescence, 60 min | inhibition, % at 10.7 µM | 340,000 compounds, 0.15% hits;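 active = mean replicate inhibition of at least 30%, or all replicates individually reaching that 30% level; inactive = mean below 30% and not every replicate reaching it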;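 note: 0% = neutral control wells and 100% = L-leucinethiol positive control wells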
RAD52 anneal inh – RAD52 (human) annealing inhibition; 360,000 compounds, 0.46% hits; P43351; recombinant RAD52 DNA annealing, FRET fluorescence; inhibition, % at 18.7 µM; AID 651710;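 active = every replicate showing at least 50% inhibition; inconclusive = mean inhibition at least 50% but not in every replicate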
DENV2 CPE rescue – DENV2-induced cell death inhibition. DENV2-infected cells, cytopathic effect rescue, plate reader. CPE inhibition, % at 9.99 µM. 350,000 compounds, 1.7% hits; in the data active = CPE inhibition above about 20%, passing the limit was not always enough; inconclusive = no clear call, values can overlap the other calls; tested in BHK-21 cells;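 note: 0% = median of neutral control wells and 100% = median of positive control wells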
AF4-AF9 inh – inhibitors of human MLL-AF4/AF9 interaction; AlphaScreen, biotin-AF4 peptide binding to FLAG-AF9; 350,000 compounds, 0.47% hits; AID 651704; P42568; inhibition, % at 10 µM;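 active = every replicate reaching a set inhibition limit, whatever the replicate mean, cut at about 25% in these data; inconclusive = mean inhibition reaches that limit but some replicates miss it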;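 note: 0% = plate neutral control median and 100% = total signal loss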
Target sequence (P42568 whole entry, looked up): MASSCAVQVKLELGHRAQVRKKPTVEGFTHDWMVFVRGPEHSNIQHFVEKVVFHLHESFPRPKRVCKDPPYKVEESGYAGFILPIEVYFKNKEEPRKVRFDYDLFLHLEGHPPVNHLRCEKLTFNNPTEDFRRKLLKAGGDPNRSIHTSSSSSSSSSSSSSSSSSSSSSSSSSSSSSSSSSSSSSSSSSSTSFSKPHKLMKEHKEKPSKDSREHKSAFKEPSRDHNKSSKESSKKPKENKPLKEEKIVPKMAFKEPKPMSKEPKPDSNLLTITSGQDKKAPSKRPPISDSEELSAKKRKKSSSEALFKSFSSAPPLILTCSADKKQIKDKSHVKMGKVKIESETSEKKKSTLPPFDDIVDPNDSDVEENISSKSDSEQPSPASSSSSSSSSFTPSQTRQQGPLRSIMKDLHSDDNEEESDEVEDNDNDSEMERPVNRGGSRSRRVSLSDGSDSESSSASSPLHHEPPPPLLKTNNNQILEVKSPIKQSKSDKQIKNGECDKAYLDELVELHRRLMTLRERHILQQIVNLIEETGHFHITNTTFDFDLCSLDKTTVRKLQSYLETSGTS
FGF22 binding – binders of recombinant human FGF22 by thermal shift; Q9HCT0; SYPRO orange fluorescence; percent of sucrose octasulfate shift, DMSO zero; activity (Tm shift, normalised), % at 9.99 µM; 340,000 compounds, 1.5% hits; AID 651658;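 active = mean Tm shift, scaled 0 neutral to 100 positive control, at about 1.3% or above, every replicate too, limit read from the data; inconclusive = no clear call, values can overlap the other calls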
* hit, by the source's call; ? = inconclusive; · = no result given; ! = not active in a repeat. Shown are actives, neighbours in structure and some others; about 4% of the full set was active somewhere.

SMILES	ERAP1 HTS inh	RAD52 anneal inh	DENV2 CPE rescue	AF4-AF9 inh	FGF22 binding
C[C@H]1CN([C@@H](C)CO)C(=O)c2cc(C#CC3CC3)cnc2O[C@H]1CN(C)C(=O)Cc1ccccn1	3	-10	2	-3	0
CS(=O)(=O)N1[C@@H](C#N)[C@H](c2ccc(C#CC3CCCC3)cc2)[C@@H]1CO	3	-1	0	2	0
CN(C)C(=O)c1ccc(-c2ccc([C@@H]3[C@@H](CO)N(C(=O)C4CCC4)[C@H]3C#N)cc2)cc1	-2	3	50*	-1	0
O=C(CSc1nc2c(oc3ccccc32)c(=O)n1CC1CCCO1)NCc1ccccc1 (stereo not given)	-3	-11	72*	5	0
CCOC(=O)C1(CC2CC2)CCN(Cc2cn(C)c3ccccc23)CC1	-5	14	1	4	44*
CCCNC(=O)[C@@H]1[C@@H](CO)[C@@H]2Cn3c(ccc(-c4ccncc4)c3=O)[C@H]1N2CC1CC1	·	-14	-9	-1	0
CCN(CC)CCNC(=O)CNC(=O)c1nn(-c2ccc(OC)cc2)c(=O)c2ccccc12	-4	-6	-1	0	0
COc1ccc2c3c([nH]c2c1)[C@@H](CO)N(C(=O)C1CCCC1)CC31CN(Cc2cccc(F)c2)C1	·	·	-7	20	0
Cc1cc(C(=O)CSc2nnnn2C)c(C)n1C1CC1	3	5	7	4	1
CCOc1ccccc1N	-7	-11	23*	·	0
Cc1ccc(C)n1-c1ccc(-c2ccn[nH]2)cc1	-2	-4	4	2	43*
CCC(=O)N1CC(=O)N2[C@H](CO)[C@H](c3ccc(-c4ccccc4F)cc3)[C@H]2C1	·	-30	-5	-2	·
C[C@H](NC(=O)C[C@H]1C[C@H]2c3cc(NC(=O)C4CCC4)ccc3O[C@H]2[C@H](CO)O1)c1ccccc1	1	-4	3	1	·
COc1ccc(S(=O)(=O)N2C[C@@H](O)COC[C@@H]3O[C@@H](CC(=O)NCc4ccc(Cl)c(Cl)c4)CC[C@H]32)cc1	0	-16	0	4	0
CCOC(=O)C1(Cc2ccccc2)CCN(Cc2csc(C(C)=O)c2)CC1	-3	-10	-4	-15	44*
C[C@H](CO)N1C[C@H](C)[C@H](CN(C)C(=O)Nc2ccc3c(c2)OCO3)Oc2c(NC(=O)C3CCOCC3)cccc2C1=O	-1	0	-4	-1	0
CCOc1ccccc1CNC(=O)CCCc1cn(C)c2ccccc12	-3	-14	3	49*	0
CCOC(=O)c1cc([N+](=O)[O-])sc1NC(=O)c1ccc(S(=O)(=O)N2CC3(C)CC2CC(C)(C)C3)cc1 (stereo not given)	0	-25	30*	2	0
Cn1cc([C@]2(O)C(=O)Nc3ccccc32)c2ccccc21	1	4	31*	·	0
COC(=O)CCCCC1SCC2NC(=O)NC21O (stereo not given)	2	-34	3	54*	0
CNC[C@@H]1Oc2ncc(-c3ccccc3)cc2C(=O)N([C@H](C)CO)C[C@@H]1C	1	17	2	-7	0
C[C@H](CO)N1C[C@H](C)[C@@H](CN(C)C(=O)CCC(F)(F)F)OCCCC[C@H](C)Oc2ccc(NC(=O)c3ccccc3)cc2C1=O	-3	8	15	-1	0
COc1ccc(-c2ccc(C3[C@@H]4CN(S(=O)(=O)c5ccccc5C)C[C@H]3N4)cc2)cc1 (stereo not given in full)	·	·	31*!	·	0
C[C@@H]1CN([C@@H](C)CO)C(=O)c2cccc(NC(=O)Nc3ccccc3)c2O[C@@H]1CN(C)Cc1ccc(C(=O)Nc2ccccc2N)cc1	1	20	4	1	-1
O=C(Nc1ccc(Cc2ccncc2)cc1)c1cccs1	-3	-7	31*	-6	0
SMILES	ERAP1 HTS inh	RAD52 anneal inh	DENV2 CPE rescue	AF4-AF9 inh	FGF22 binding
CCCC#Cc1cnc2c(c1)C(=O)N([C@H](C)CO)C[C@@H](C)[C@@H](CN(C)C(=O)CN1CCOCC1)O2	-2	2	10	-4	0
COc1ccc([C@@H]2[C@@H]3C(=O)N(C(C)(C)C)C(=O)[C@@H]3[C@]3(Cc4ccccc4)C(=O)N(c4ccc(OC)cc4)C(=O)N23)cc1	-3	-2	?	-3	0
CO[C@@H]1CN(C)C(=O)c2cc(NC(=O)c3ccc4c(c3)OCO4)ccc2OC[C@@H](C)N(CC2CC2)C[C@H]1C	-5	5	0	-1	0
COc1ccc(CN(C)C[C@@H]2OCCCC[C@H](C)Oc3ccc(NC(=O)Nc4ccc5c(c4)OCO5)cc3C(=O)N([C@H](C)CO)C[C@H]2C)cc1	-3	47	7	25*	0
COc1ccc(S(=O)(=O)N(C)C[C@@H]2Oc3c(NC(=O)NC4CCCCC4)cccc3C(=O)N([C@H](C)CO)C[C@@H]2C)cc1	1	8	-2	1	0
COc1cccc(C(=O)N[C@H](C(=O)N2CCC[C@H]2C(=O)NCCc2ccccc2Cl)C2CCCCC2)c1	-1	-6	29*	·	0
CCOCCCNc1nc2nc3ccc(C)cn3c(=O)c2cc1C(=O)NCC1CCCO1 (stereo not given)	57*	-7	·	-3	0
O=C(c1ccccc1)N1CC(=O)N2[C@H](CO)[C@H](c3ccc(C#CCC4CCCC4)cc3)[C@@H]2C1	0	-9	21*	2	·
CO[C@@H]1CN(C)C(=O)c2ccc(NS(C)(=O)=O)cc2OC[C@H](C)N(Cc2nccs2)C[C@@H]1C	-3	4	72*	-4	0
O=C(C[C@@H]1CC[C@H]2[C@@H](COC[C@@H](O)CN2Cc2cccc(Cl)c2)O1)N1CCOCC1	1	-8	90*	-2	0
O=C(C[C@@H]1CC[C@H]2[C@@H](COC[C@@H](O)CN2Cc2ccncc2)O1)NCC1CC1	-2	-10	8	-2	-1
COc1cc(/C=C/c2cccc[n+]2C)ccc1OCC(=O)Nc1ccccc1C	3	3	0	0	0
COc1ccc(-c2noc3c2-c2nc(-c4ccccc4C)sc2CC3)cc1	0	-2	19	-3	0
CCCCCc1cc(=O)oc2c(C(CCN3CCCCC3)c3ccc4c(c3)OCO4)c(OC)cc(OC)c12 (stereo not given)	0	16	7	27*	0
CCC[C@H]1CC(=O)C=C(c2ccc(OC)cc2)ON1C(=O)OC(C)(C)C	2	-2	57*	8	0
CN(C)C(=O)C[C@@H]1CC[C@H]2[C@@H](COC[C@H](O)CN2C(=O)C2CCCC2)O1	-1	-40	4	-3	0
CCS(=O)(=O)NCC[C@H]1CC[C@H](NS(=O)(=O)c2ccccc2C)[C@@H](CO)O1	-1	-8	-4	0	0
O=S(=O)(NC(=S)NC1CCCCC1)c1cccs1	-4	-7	-8	-5	43*
O=C(Nc1ccc(N2CCN(C(=O)c3cccs3)CC2)cc1)c1cccnc1	13	-4	12	1	43*
Cc1ccc(CN(C)c2ccc(S(=O)(=O)N3CCCC3)cn2)cc1	3	-7	25*	0	0
